Source: PubChem BioAssay (National Center for Advancing Translational Sciences (NCATS))
A549 tox-1: counter-screen for Nrf2 inhibitors: cytotoxicity in A549 cells | 0.16% of 390,000 active | AID 504648 | Potency, µM (series often up to 46 µM), most hits filed as inhibitors | A549 ARE-Fluc cells, CellTiter-Fluor viability, 18-24 h
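A549 ARE-Fluc cells in 5% FBS OPTI-MEM, 5000 cells/well, rested 2 h then exposed to compounds in concentration-response for 18-24 h at 37 °C. Viability by CellTiter-Fluor fluorescence (Ex 405/Em 525) after 30 min; luciferase luminescence (BugLite, 15 min, RT) read afterwards.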
ATXN2 expr inh: inhibitors of ATXN2 expression. 0.72% of 360,000 active. HEK-293 ATXN2-luciferase reporter, luminescence, 24 h. Potency, µM (titrated, usually from 57 µM), actives largely listed as inhibitors. AID 1745845; further: nearly all actives have a fitted effect of over 55% in size
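ATXN2-luciferase reporter cells (luciferase flanked by upstream and downstream ATXN2 gene portions) were treated 24 h at 37 °C with compounds at up to 57 uM. SteadyGlo luminescence gave expression; GF-AFC fluorescence gave viability.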
Nrf2 block: blocks Nrf2 signaling | A549 ARE-Fluc reporter, luciferase luminescence, 18-24 h | 2.1% of 360,000 active | Potency, µM (highest dose often 46 µM), most hits filed as inhibitors; further: nearly all actives have a fitted effect of over 60% in size
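Concentration-response testing used A549 ARE_Fluc cells at 5000 cells/well. Following an 18-24 h compound incubation, viability was read by fluorescence (Ex 405/Em 525) and luciferase output by luminescence.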
TGFb inhibitor: inhibitors of TGF-b signaling; HepG2 CAGA-GFP TGF-b/SMAD3 reporter, GFP fluorescence, 18 h; TGF-beta stimulated, 500 pg/mL final; Potency, µM (top dose mostly 46.1 µM), hits mostly inhibitors; 1.2% of 410,000 active; further: nearly all actives have a fitted effect of over 65% in size
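Per well, imaged GFP fluorescence of HEPG2 CAGA-GFP cells gives the signal; cells get compound, then TGF-beta (500 pg/mL final), 18 h at 37 degrees C; %Activity versus -TGF-beta and +DMSO controls.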
HepG2 viability: HepG2 cytotoxicity, counter-screen for TGF-b inhibitors. HepG2 CAGA-GFP viability, ATP luminescence, 18 h. Potency, µM (highest dose often 46.1 µM), most hits filed as cytotoxic. 0.76% of 410,000 active
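CellTiter-Glo luminescence gave cytotoxicity after 18 hours at 37 degrees C. The cells were HepG2 CAGA-GFP in 1% FBS DMEM, stimulated with 500 pg/mL TGF-beta after compound addition. %Activity was normalised to no-cell wells (complete cell-killing) and DMSO (no toxicity), and curves were fitted and classified.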
ATXN viability: reduces viability in counter-screen for ATXN expression inhibitors. S2 cells (HEK-293 line with an ATXN2-luciferase reporter) viability, CellTiter-Fluor protease fluorescence, 24 h. 0.49% of 400,000 active. Potency, µM (doses to about 56.7 µM), usual class: cytotoxic; further: nearly all actives have a fitted effect of over 40% in size
FLuc enzyme inh: firefly luciferase inhibition, Nrf2 hit validation | Potency, µM (top dose mostly 57.5 µM), actives largely listed as inhibitors | shares compounds with Nrf2 block | 4% of 1,400 active | purified firefly luciferase, luminescence inhibition; further: nearly all actives have a fitted effect of over 65% in size
Target sequence (P08659 whole entry, looked up): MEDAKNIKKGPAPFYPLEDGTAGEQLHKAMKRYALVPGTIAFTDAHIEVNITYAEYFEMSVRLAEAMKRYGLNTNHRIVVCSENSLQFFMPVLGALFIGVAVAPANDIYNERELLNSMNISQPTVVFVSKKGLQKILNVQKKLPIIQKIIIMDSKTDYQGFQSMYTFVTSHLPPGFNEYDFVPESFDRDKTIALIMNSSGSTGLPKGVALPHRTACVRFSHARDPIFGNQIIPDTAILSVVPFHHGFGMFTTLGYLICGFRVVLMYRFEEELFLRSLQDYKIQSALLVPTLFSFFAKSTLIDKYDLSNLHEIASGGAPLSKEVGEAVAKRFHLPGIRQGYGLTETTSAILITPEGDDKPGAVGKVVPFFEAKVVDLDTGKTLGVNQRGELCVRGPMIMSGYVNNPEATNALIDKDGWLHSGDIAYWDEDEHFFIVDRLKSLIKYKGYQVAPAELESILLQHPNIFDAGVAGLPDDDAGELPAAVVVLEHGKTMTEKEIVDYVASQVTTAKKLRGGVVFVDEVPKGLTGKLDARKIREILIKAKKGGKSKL
A549 tox-2: A549 cytotoxicity, Nrf2 inhibitor counterscreen; A549 ARE-Fluc cells, cytotoxicity counterscreen; Potency, µM (highest dose often 46.1 µM), actives largely listed as inhibitors; shares compounds with Nrf2 block; 2% of 1,400 active;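 further: cells exposed to compounds for 18 to 24 hours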
ARE-Fluc inh: confirmation of Nrf2 inhibitors in A549 ARE reporter cells | shares compounds with Nrf2 block | A549 ARE-firefly luciferase reporter, luminescence | Potency, µM (titrated, usually from 46.1 µM), usual class: inhibitors | 74% of 1,400 active | AID 720524; further: nearly all actives have a fitted effect of over 65% in size
Of the large screens only hits and unclear results are named; the others gave an inactive call (follow-up assays come after a bar, where shown). A selection: hits, their analogues and other compounds. The true share with any hit is near 3.8%. The call rests on the fitted dose curve; in most records, active means well fitted curve in the direction sought with a large enough effect; inconclusive means small, poorly fitted or top-dose-only effect, or another doubt; inactive means no such curve, though single readings can be large; an effect the other way counts as inactive or inconclusive.

CC(C)(C)c1csc(NC(=O)Nc2ccccc2)n1	Nrf2 block inconclusive, TGFb inhibitor inconclusive
CCN(CC)Cc1c[nH]c2ccccc12	none
C[C@H]1O[C@@H](O[C@H]2[C@@H](O)C[C@@H](O[C@H]3[C@@H](O)C[C@H](O[C@H]4CC[C@@]5(C)[C@H](CC[C@@H]6[C@@H]5CC[C@]5(C)[C@@H](C7=CC(=O)OC7)CC[C@]65O)C4)O[C@@H]3C)O[C@@H]2C)C[C@H](O)[C@@H]1O	TGFb inhibitor 0.316µM (no result: A549 tox-1, ATXN2 expr inh, Nrf2 block, ATXN viability) | FLuc enzyme inh inactive | A549 tox-2 inconclusive | ARE-Fluc inh 0.0206µM
Cc1ccc(F)cc1NC(=O)c1ccc(Cn2nc(N3CCN(c4ccccc4)CC3)ccc2=O)o1	Nrf2 block 7.31µM (no result: ATXN2 expr inh, ATXN viability) | FLuc enzyme inh inactive | A549 tox-2 inactive | ARE-Fluc inh 11.6µM
CCOC(=O)C1(c2ccccc2)CCN(CCC(=O)Nc2cccc(Br)c2)CC1	ATXN2 expr inh inconclusive, TGFb inhibitor inconclusive, ATXN viability inconclusive
O=c1[nH]c2ccccc2n1C1CCNCC1	none (no result: A549 tox-1, Nrf2 block, TGFb inhibitor, HepG2 viability)
COC(=O)c1ccccc1-n1c(C)nc2ccccc2c1=O	none (no result: Nrf2 block)
CCN1CC=C(c2c[nH]c3ccccc23)CC1	A549 tox-1 inconclusive, Nrf2 block 1.3µM, TGFb inhibitor inconclusive, ATXN viability inconclusive | FLuc enzyme inh inactive | A549 tox-2 inconclusive | ARE-Fluc inh 0.0326µM
CCCN(CCC)C(=O)Cc1c(-c2ccc(Cl)cc2)nc2ccc(Cl)cn12	ATXN viability inconclusive (no result: A549 tox-1, Nrf2 block, TGFb inhibitor, HepG2 viability)
CNC(=O)Nc1ccc(C(=O)N/N=C\C23CC[C@@H](O)CC2(O)CC[C@@H]2[C@@H]3CCC3(C)C(C4=CC(=O)OC4)CCC23O)cc1 (stereo partly specified)	ATXN2 expr inh inconclusive, Nrf2 block inconclusive
C[C@]12CC[C@H](O)C[C@H]1CCC1C2CC[C@]2(C)[C@@H](c3ccc(=O)oc3)C[C@H]3O[C@]132 (stereo partly specified)	TGFb inhibitor 7.94µM, HepG2 viability 6.31µM (no result: A549 tox-1, ATXN2 expr inh, Nrf2 block, ATXN viability) | FLuc enzyme inh inactive | A549 tox-2 inconclusive | ARE-Fluc inh 1.46µM
CC(Cc1ccccc1)NCCCCl (stereo unspecified)	none (no result: A549 tox-1, Nrf2 block, TGFb inhibitor, HepG2 viability)
COC(=O)C1=C(c2cccc(OCc3ccccc3)c2)C[C@@H]2CC[C@H]1N2C(=O)NCc1cc(C)oc1C(F)(F)F	Nrf2 block inconclusive | FLuc enzyme inh inactive | A549 tox-2 inactive | ARE-Fluc inh inconclusive
CC1CCOC(=O)C=CC=CC(=O)OC2CC3OC4C5OC5(C)C(O)CC4(COC(=O)C1O)C2(C)C31CO1 (stereo unspecified)	ATXN2 expr inh 0.267µM, Nrf2 block 0.517µM, TGFb inhibitor 0.282µM, ATXN viability 0.267µM (no result: A549 tox-1) | FLuc enzyme inh inactive | ARE-Fluc inh 0.366µM
CC1Oc2cc3c(-c4c(O)cc(O)c5c(O)c6c(cc45)OC(C)C(C)C6=O)c(O)cc(O)c3c(O)c2C(=O)C1C (stereo unspecified)	A549 tox-1 inconclusive, ATXN2 expr inh 11.2µM, Nrf2 block 4.61µM, TGFb inhibitor 14.1µM, HepG2 viability 11.2µM, ATXN viability inconclusive | FLuc enzyme inh inactive | A549 tox-2 inactive | ARE-Fluc inh 9.2µM
O=C(O)c1cccc2nc3ccccc3nc12	Nrf2 block 2.31µM, TGFb inhibitor inconclusive, ATXN viability inconclusive | FLuc enzyme inh inactive | A549 tox-2 inactive | ARE-Fluc inh 3.26µM
Cc1[nH]c2ccccc2c1P(=S)(c1ccccc1)c1ccccc1	none (no result: ATXN2 expr inh, TGFb inhibitor, HepG2 viability, ATXN viability)
CC1=CC2OC3CC4OC(=O)C=CC=CC(C(C)O)OCC(O)C5(C)OC5C(=O)OCC2(CC1O)C4(C)C31CO1 (stereo unspecified)	ATXN2 expr inh 0.112µM, Nrf2 block 0.411µM, TGFb inhibitor 0.159µM, ATXN viability inconclusive (no result: A549 tox-1) | FLuc enzyme inh inactive | ARE-Fluc inh 0.259µM
Cc1cc([N+](=O)[O-])c2ccccc2[n+]1[O-]	A549 tox-1 inconclusive, Nrf2 block 4.11µM, TGFb inhibitor 0.501µM (no result: ATXN2 expr inh, ATXN viability) | FLuc enzyme inh inactive | A549 tox-2 inactive | ARE-Fluc inh 6.51µM
Cc1ccc2c(C)c3ccc4ccccc4c3c[n+]2c1	A549 tox-1 inconclusive, ATXN2 expr inh inconclusive, Nrf2 block 2.59µM, TGFb inhibitor inconclusive | FLuc enzyme inh inactive | A549 tox-2 inactive | ARE-Fluc inh 5.8µM
CN(C)C1(CNC(=O)c2ccc(NS(=O)(=O)c3ccc(Cl)c(Cl)c3)cc2)CCCCC1	none
C[C@]12CCC3[C@@H](CC[C@@H]4C[C@H](O)CC[C@]34C)[C@@H]1CCC2=O (stereo partly specified)	none
CC(=O)OC1CC(OC2C(O)CC(OC3C(O)CC(OC4CCC5(C)C(CCC6C5CC(O)C5(C)C(C7=CC(=O)OC7)CCC65O)C4)OC3C)OC2C)OC(C)C1OC1OC(CO)C(O)C(O)C1O (stereo unspecified)	A549 tox-1 inconclusive, ATXN2 expr inh 0.316µM, Nrf2 block 0.13µM, TGFb inhibitor 1.41µM, ATXN viability inconclusive | FLuc enzyme inh inactive | A549 tox-2 inconclusive | ARE-Fluc inh 0.164µM
C#CC1(O)CCC2C3CCC4=C/C(=N/OCC(=O)NCC(=O)NC(C(=O)O)C(C)C)CC[C@]4(C)C3CC[C@@]21C (stereo partly specified)	Nrf2 block 2.06µM | FLuc enzyme inh inactive | A549 tox-2 inactive | ARE-Fluc inh 6.51µM
C[C@@H]1O[C@@H](O[C@H]2C[C@@H](O)[C@]3(CO)[C@@H]4C(CC[C@]3(O)C2)[C@@]2(O)CC[C@H](C3COC(=O)C3)[C@@]2(C)C[C@H]4O)[C@H](O)[C@H](O)[C@H]1O (stereo partly specified)	A549 tox-1 inconclusive, ATXN2 expr inh 1.58µM, Nrf2 block 0.206µM, TGFb inhibitor inconclusive, ATXN viability inconclusive | FLuc enzyme inh inactive | A549 tox-2 inconclusive | ARE-Fluc inh 1.16µM
